HepG2 tox-1 – qHTS for Inhibitors of TGF-b: Cytotox Counterscreen; HepG2 CAGA-GFP viability, ATP luminescence, 18 h; Potency, µM (series often up to 46.1 µM), for inactives: at the top dose activity change, negative = cytotoxicity, actives largely listed as cytotoxic; 0.76% of 410,000 active; AID 588856, 2011; note: potency is the fitted concentration of half-maximal effect
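CellTiter-Glo luminescence gave cytotoxicity after 18 hours at 37 degrees C. The cells were HepG2 CAGA-GFP in 1% FBS DMEM, stimulated with 500 pg/mL TGF-beta after compound addition. %Activity was normalised to no-cell wells (complete cell-killing) and DMSO (no toxicity), and curves were fitted and classified.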
ATXN2 expr inh – Primary qHTS for Inhibitors of ATXN expression; HEK-293 ATXN2-luciferase reporter, luminescence, 24 h; Potency, µM (titrated, usually from 57 µM), inactives show at the highest dose activity change, negative = inhibition, most hits filed as inhibitors; 0.72% of 360,000 active; AID 1745845, 2022; note: potency is the fitted concentration of half-maximal effect; % is set by controls: 0 for no effect and ±100 for the full control effect; nearly all actives have a fitted effect of over 55% in size
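ATXN2-luciferase reporter cells (luciferase flanked by upstream and downstream ATXN2 gene portions) were treated 24 h at 37 °C with compounds at up to 57 uM. SteadyGlo luminescence gave expression; GF-AFC fluorescence gave viability.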
S2 tox – Viability Counterscreen for Primary qHTS for Inhibitors of ATXN expression; S2 cells (HEK-293 line with an ATXN2-luciferase reporter) viability, CellTiter-Fluor protease fluorescence, 24 h; Potency, µM (top dose mostly 56.7 µM), hits mostly cytotoxic; 0.49% of 400,000 active; AID 651635, 2014; note: potency is the fitted concentration of half-maximal effect; nearly all actives have a fitted effect of over 40% in size
TGFb inhibitor – qHTS for Inhibitors of TGF-b; HepG2 CAGA-GFP TGF-b/SMAD3 reporter, GFP fluorescence, 18 h; TGF-beta stimulated, 500 pg/mL final; Potency, µM (doses to about 46.1 µM), inactives show at the top dose activity, negative = inhibition, most hits filed as inhibitors; AID 588855, 2011; 1.2% of 410,000 active; note: potency is the fitted concentration of half-maximal effect; % is set by controls: 0 for no effect and ±100 for the full control effect; nearly all actives have a fitted effect of over 65% in size
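First, reporter cells (HEPG2 CAGA-GFP) rested 2 h at 37 degrees C. Next, compounds were pinned in and TGF-beta added to 500 pg/mL final. After 18 h, GFP was imaged per cell and summed per well.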
D3 antag – qHTS of D3 Dopamine Receptor Antagonist: qHTS. D(3) dopamine receptor (Homo sapiens), P35462. D3R cells, DiscoveRx beta-arrestin luminescence, antagonist mode; hits give low values. max response, negative = inhibition, %. 2.5% of 360,000 active; in the data active = max response below about -50%; inconclusive = no clear call, values can overlap the other calls; note: % is set by controls: 0 for no effect and ±100 for the full control effect
Target sequence (P35462 whole entry, looked up): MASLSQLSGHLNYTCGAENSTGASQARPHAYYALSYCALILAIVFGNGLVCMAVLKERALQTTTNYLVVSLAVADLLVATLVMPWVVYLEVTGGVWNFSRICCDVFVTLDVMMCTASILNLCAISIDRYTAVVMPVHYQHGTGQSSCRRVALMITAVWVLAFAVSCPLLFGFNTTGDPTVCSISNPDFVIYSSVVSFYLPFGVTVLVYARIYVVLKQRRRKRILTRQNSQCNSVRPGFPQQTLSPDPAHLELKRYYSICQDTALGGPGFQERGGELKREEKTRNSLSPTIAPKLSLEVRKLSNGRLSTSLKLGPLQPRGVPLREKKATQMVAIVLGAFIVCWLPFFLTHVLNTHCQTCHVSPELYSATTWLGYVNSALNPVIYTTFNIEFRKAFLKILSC
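Cells plated overnight at 1500 cells/well, then exposed to library compounds with dopamine controls for 90 minutes at 37 degrees C. DiscoveRx reagent added for 30–60 minutes at room temperature; luminescence read, quantitative HTS format.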
DRD3 agonist – qHTS of D3 Dopamine Receptor Agonist: qHTS | D(3) dopamine receptor (Homo sapiens), P35462 | 0.58% of 410,000 active | D3R DiscoveRx beta-arrestin cells, luminescence, 90 min | max activation, %; in the data active = max activation above about 30%; note: 0% is about no effect
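Agonist-mode cell screen: cells plated at 1500/well and incubated overnight at 37 °C, then exposed to library compounds for 90 min at 37 °C. Detection reagent was added for 30–60 min at room temperature, and luminescence was read.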
TGFb CAGA inh – qHTS for Inhibitors of TGF-b: Confirmation of Cherry Picks; shares compounds with TGFb inhibitor; HepG2 CAGA-GFP TGF-b reporter, GFP fluorescence, 18 h; cells stimulated with TGF-beta, 500 pg/mL; Potency, µM (doses to about 46.1 µM), without a hit: at the highest dose activity, negative = inhibition, most hits filed as inhibitors; 63% of 1,600 active; note: potency is the fitted concentration of half-maximal effect; % is set by controls: 0 for no effect and ±100 for the full control effect; nearly all actives have a fitted effect of over 65% in size
HepG2 tox-2 – qHTS for Inhibitors of TGF-b: Cytotox Counterscreen for Cherry Picks; shares compounds with TGFb inhibitor; HepG2 CAGA-GFP viability, ATP luminescence, 18 h; cells stimulated with TGF-beta, 500 pg/mL; Potency, µM (series often up to 46.1 µM), inactives show at the highest dose activity, negative = cytotoxicity, usual class: inhibitors; 27% of 1,600 active; AID 720535, 2013; note: potency is the fitted concentration of half-maximal effect; % is set by controls: 0 for no effect and ±100 for the full control effect; nearly all actives have a fitted effect of over 70% in size
CCL64 TGFb inh – qHTS for Inhibitors of TGF-b: CCL64 Cells Orthogonal Assay for Cherry Picks; Potency, µM (doses to about 46.1 µM), for inactives: at the top dose activity, negative = inhibition, hits mostly inhibitors; 41% of 1,600 active; AID 720536, 2013; shares compounds with TGFb inhibitor; CCL64 CAGA-GFP reporter, TGF-b stimulated, GFP fluorescence, 18 h; note: potency is the fitted concentration of half-maximal effect; nearly all actives have a fitted effect of over 65% in size
COP TGFb inh – qHTS for Inhibitors of TGF-b: Hit Validation in HepG2 Cells using COP promoter. shares compounds with TGFb inhibitor. AID 720537, 2013. 3% of 1,600 active. HepG2 COP-GFP TGF-b reporter, GFP fluorescence, 18 h; cells stimulated by added recombinant TGF-beta. Potency, µM (highest dose often 46.1 µM), for inactives: top-dose activity, negative = inhibition, hits mostly inhibitors; note: potency is the fitted concentration of half-maximal effect; nearly all actives have a fitted effect of over 70% in size
Starred values were filed as active, the others as inactive; i = inactive; ? = inconclusive; . = no result given; [ ] = remark or other dose. An excerpt weighted towards active compounds, which were near 4.7% of everything screened. Unless noted, calls come from the whole dose curve; as a rule, active = well fitted curve in the direction sought with a large enough effect; inconclusive = small, poorly fitted or top-dose-only effect, or another doubt; inactive = no such curve, though single readings can be large; an effect the other way counts as inactive or inconclusive.

SMILES | HepG2 tox-1 | ATXN2 expr inh | S2 tox | TGFb inhibitor | D3 antag | DRD3 agonist | TGFb CAGA inh | HepG2 tox-2 | CCL64 TGFb inh | COP TGFb inh
O=[N+]([O-])c1ccc(N2CCOCC2)c2c1no[n+]2[O-] | -101% | . | . | 3.2µM* | ? | -8 | 18µM* | 13µM* | 5.2µM* | ?
Nc1nc(F)nc2c1ncn2[C@@H]1O[C@H](CO)[C@@H](O)[C@H]1O | -37% | 2.5µM* | 3.2µM* | 0.79µM* | 16 | 11 | 0.58µM* | 0.46µM* | 1.2µM* | 25%
CNC(C)CC1CCCCC1 (stereo not given) | . | . | i | . | . | -22 | . | . | . | .
O=c1c2ccccc2nc(/C=C/c2ccc([N+](=O)[O-])o2)n1-c1ccc(O)cc1 | -63% | 13µM* | 10µM* | 2.8µM* | ? | -11 | ? | 5.8µM* | 2.3µM* | 22%
CCc1ccc(NC(=O)CN2C(=O)C3(SCC(=O)N3c3ccc(F)c(F)c3)c3ccccc32)cc1 (stereo not given) | -22% | ? | i | ? | . | -3 | . | . | . | .
C[C@H]1CCC/C=C/[C@@H]2C[C@H](O)C[C@H]2[C@@H](O)/C=C/C(=O)O1 | -41% | ? | ? | -109% | 16 | 7 | 0.058µM* | 0.13µM* | ? | 78%
COc1cc2c(c(OC)c1OC)-c1ccc(O)cc1[C@@H](NC(C)=O)CC2 | 11% | -13% | ? | ? | ? | -13 | ? | 8% | 0.52µM* | ?
CN1C2CCC(C)(C)C1CC(OC(=O)C(O)(c1cccs1)c1cccs1)C2 (stereo not given) | . | 1% | i | . | . | . | . | . | . | .
COc1cc(O)c2c(c1)/C=C/C[C@H](O)[C@H](O)C(=O)CCC[C@H](C)OC2=O | -5% | 2% | i | 2µM* | 9 | 6 | 8.2µM* | -12% | 7.3µM* | ?
O=C1CC(N2CCC(n3c(=O)[nH]c4ccccc43)CC2)C(=O)N1Cc1ccccc1 (stereo not given) | -10% | 8% | i | 8% | -16 | 1 | . | . | . | .
CN(C)C(=O)Oc1cccc([N+](C)(C)C)c1 | 7% | 6% | i | 7% | 27 | 9 | . | . | . | .
C[C@@H]1CNC(=O)c2c(C(=O)Nc3ccc(CNC(=O)OC(C)(C)C)cc3)ncn21 | -19% | ? | ? | ? | 33 | 1 | . | . | . | .
Cc1cc(C)cc(N2C(=O)NC(=O)/C(=C\C=C\c3ccco3)C2=O)c1 | -6% | ? | ? | ? | -15 | 1 | . | . | . | .
O=C1NC2C(=CC(O)C(O)C2O)c2cc3c(c(O)c21)OCO3 (stereo not given) | -21% | ? | ? | -126% | ? | -18 | 0.018µM* | 0.46µM* | 0.073µM* | -8%
CC12CCC3C(CCC4(O)CC(O)CCC34C=NO)C1(O)CCC2C1=COC(=O)C1 (stereo not given) | -43% | ? | ? | 1µM* | 2 | 3 | 12µM* | 1µM* | 0.29µM* | 57%
Cc1nn(-c2nccs2)c2c1C(=O)CC(C)(C)C2Br (stereo not given) | -9% | ? | i | 11µM* | 0 | -2 | 13µM* | ? | ? | 34%
CCCCn1nnnc1C(c1cccc2ccccc12)N1CCC2(CC1)C(=O)NCN2c1ccccc1 (stereo not given) | -5% | -38% | ? | 18µM* | ? | -10 | 15µM* | ? | ? | 60%
COc1cccc(NC(=O)C2CCN(S(=O)(=O)c3cc(-c4noc(C)n4)ccc3C)CC2)c1 | -23% | -26% | i | ? | . | -12 | . | . | . | .
Cc1ccc(NC(=O)Cn2c(=O)oc3cc(S(=O)(=O)N4CCCCC4)ccc32)c(Cl)c1 | -55% | -31% | ? | ? | . | 2 | . | . | . | .
CCC1C(c2cc(OC)c(OC)c(OC)c2)c2cc3c(cc2OC1N1CCCC1)OCO3 (stereo not given) | -9% | -5% | ? | 10µM* | -23 | 2 | ? | -17% | ? | -13%
O=c1[nH]c2ccccc2n1C1CCN(C(c2ccccc2OC(F)(F)F)c2nnnn2-c2ccc3c(c2)OCCO3)CC1 (stereo not given) | -56% | 13µM* | . | 8.9µM* | 13 | 35* | ? | ? | 8.2µM* | 38%
COc1cccc(NC(=O)C(Cc2ccccc2)NS(=O)(=O)c2ccc3c(c2)oc(=O)n3C)c1 (stereo not given) | -46% | -6% | i | ? | . | -13 | . | . | . | .
CCN1C[C@@]2(COC)CC[C@H](O)[C@@]34[C@@H]2C[C@@H]([C@@H]13)[C@]1(O)C[C@@H](OC)C2C[C@H]4[C@H]1[C@H]2OC(C)=O | . | . | i | . | . | . | . | . | . | .
CCN[C@H](C)Cc1cccc(C(F)(F)F)c1 | . | 12%[116 µM] | i | . | . | -27 | . | . | . | .
